# Reference: PubChem BioAssay (NCI)
# The panel holds about 79,000 compounds, 15% with a hit somewhere; the sample as a whole holds those more often. Values without a mark were called inactive. Active and inactive are the calls of the source. Rule as the data show it: active = growth inhibition above about 70%; inactive = the rest.
# Assays:
# [1] = NCI Yeast Anticancer Drug Screen. Data for the rad52 strain (AID 147);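 also: 0% = growth of vehicle-treated control cultures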; details: S. cerevisiae rad52 mutant growth inhibition, hits give high values
# Summary of the method: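 Read-out: growth inhibition versus vehicle-treated controls. Cells were a DNA repair-deficient yeast strain treated with compounds.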
# [2] = NCI Yeast Anticancer Drug Screen. Data for the wt1 strain (AID 149);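 also: 0% = growth of vehicle-treated wt1 cultures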; details: S. cerevisiae wt1 strain (SPY 50644) growth inhibition, hits give high values
# Summary of the method: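 Yeast wt1 strain exposed to compounds; growth inhibition measured relative to vehicle-treated controls.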
# [3] = NCI Yeast Anticancer Drug Screen. Data for the rad50EPP+ strain (AID 151);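 also: 0% = growth of vehicle-treated control cultures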; details: S. cerevisiae rad50 mutant strain, hits give high values
# Summary of the method: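 Growth inhibition read against vehicle controls in rad50EPP+ yeast, a strain altered in DNA damage repair, after compound exposure.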
# [4] = NCI Yeast Anticancer Drug Screen. Data for the mgt1 strain (AID 153); details: S. cerevisiae mgt1 mutant growth inhibition, hits give high values
# Summary of the method: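 mgt1 yeast grown with test compound; read-out is growth inhibition versus vehicle-treated cultures.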
# [5] = NCI Yeast Anticancer Drug Screen. Data for the rad50 strain (AID 155);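 also: 0% = growth of vehicle-only cultures of the same strain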; details: S. cerevisiae rad50 strain growth inhibition, hits give high values
# Summary of the method: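 Yeast carrying a defined DNA repair defect were exposed to test compounds, and growth was compared with vehicle-treated controls to give percent inhibition.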
# [6] = NCI Yeast Anticancer Drug Screen. Data for the mec2-1 strain (AID 157); details: S. cerevisiae mec2-1 strain, hits give high values
# Summary of the method: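 Yeast mec2-1 mutant treated with compound. Readout: growth inhibition vs vehicle controls.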
# [7] = NCI Yeast Anticancer Drug Screen. Data for the rad14 strain (AID 159);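 also: 0% = growth of vehicle-treated control cultures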; details: S. cerevisiae rad14 strain growth inhibition, hits give high values
# Summary of the method: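 Yeast cells carrying a defined DNA-repair defect were exposed to compounds, and growth inhibition was calculated relative to vehicle-treated control cultures.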
# [8] = NCI Yeast Anticancer Drug Screen. Data for the sgs1 mgt1 strain (AID 161);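 also: 0% = growth of cultures given vehicle only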; details: S. cerevisiae sgs1 mgt1 strain, hits give high values
# Summary of the method: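 Inhibition of yeast growth, normalised to vehicle-treated controls, is reported for a strain bearing genetic alterations in DNA damage repair.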
# [9] = NCI Yeast Anticancer Drug Screen. Data for the CLN2oe strain (AID 163);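 also: 0% = growth of vehicle-only control cultures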; details: S. cerevisiae CLN2oe strain, hits give high values
# Summary of the method: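 Read-out: yeast growth inhibition, expressed relative to vehicle-only controls. The strain bears an engineered cell-cycle alteration.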
# [10] = NCI Yeast Anticancer Drug Screen. Data for the cln2 rad14 strain (AID 165);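 also: 0% = growth equal to vehicle treated cultures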; details: S. cerevisiae cln2 rad14 strain, hits give high values
# Summary of the method: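 cln2 rad14 yeast strain; compound exposure; growth inhibition read vs vehicle controls.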
# [11] = NCI Yeast Anticancer Drug Screen. Data for the bub3 strain (AID 167); details: S. cerevisiae bub3 mutant strain, hits give high values
# Summary of the method: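 Compounds were applied to a genetically altered yeast strain carrying a cell-cycle control defect. Growth inhibition was scored against vehicle-treated controls.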
# [12] = NCI Yeast Anticancer Drug Screen. Data for the wt2 strain (AID 169);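 also: 0% = growth of vehicle-treated yeast cultures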; details: S. cerevisiae wt2 strain growth inhibition, hits give high values
# Summary of the method: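 Read-out: growth inhibition versus vehicle-treated control cultures after compound exposure of the yeast strain.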
# [13] = NCI Yeast Anticancer Drug Screen. Data for the mlh1 strain (AID 171);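 also: 0% = growth of vehicle-treated control cultures of the same strain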; details: S. cerevisiae mlh1 strain growth inhibition, hits give high values
# Summary of the method: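 Read-out: growth inhibition versus vehicle controls. Strain: engineered yeast with a defined DNA repair or cell cycle defect, compound-treated.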
# [14] = NCI Yeast Anticancer Drug Screen. Data for the sgs1 strain (AID 173);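 also: 0% = growth of vehicle-only control cultures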; details: S. cerevisiae sgs1 mutant, hits give high values
# Summary of the method: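 Read-out: yeast growth inhibition relative to vehicle controls, following compound exposure of a strain with a defined DNA repair/cell cycle alteration.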
# [15] = NCI Yeast Anticancer Drug Screen. Data for the mlh1 rad18 strain (AID 175); details: S. cerevisiae mlh1 rad18 strain growth inhibition, hits give high values
# Summary of the method: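 Yeast w/ defined DNA-repair lesions; compound exposure; growth vs vehicle controls → % inhibition.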
# [16] = NCI Yeast Anticancer Drug Screen. Data for the rad18 strain (AID 177); details: S. cerevisiae rad18 mutant growth inhibition, hits give high values
# Summary of the method: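 Readout: growth inhibition vs vehicle controls. Cells: genetically altered yeast strain, DNA repair defect.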
# [17] = at 5.0 µM (retest, dose inferred, filed as 0.5)
# [18] = at 50.0 µM (retest, dose inferred, filed as 5.0)
compound,measurement,setting,value
COC1=CCC23C(=O)C=CC(=O)C2(C1)C(=O)c1ccccc1C3=O (stereo unspecified),growth inhibition,[1]; at 1.2 µM,-40%
same,growth inhibition,[1]; at 3.7 µM,-35%
same,growth inhibition,[1]; at 11.0 µM,12%
same,growth inhibition,[1]; at 33.0 µM,54%
same,growth inhibition,[1]; at 100.0 µM,89% (active)
same,growth inhibition,[2]; at 1.2 µM,-34%
same,growth inhibition,[2]; at 3.7 µM,-24%
same,growth inhibition,[2]; at 11.0 µM,-16%
same,growth inhibition,[2]; at 33.0 µM,-1%
same,growth inhibition,[2]; at 100.0 µM,93% (active)
same,growth inhibition,[3]; at 1.2 µM,19%
same,growth inhibition,[3]; at 3.7 µM,17%
same,growth inhibition,[3]; at 11.0 µM,25%
same,growth inhibition,[3]; at 33.0 µM,30%
same,growth inhibition,[3]; at 100.0 µM,62%
same,growth inhibition,[4]; at 1.2 µM,-24%
same,growth inhibition,[4]; at 3.7 µM,-14%
same,growth inhibition,[4]; at 11.0 µM,6%
same,growth inhibition,[4]; at 33.0 µM,40%
same,growth inhibition,[4]; at 100.0 µM,93% (active)
same,growth inhibition,[5]; at 1.2 µM,-27%
same,growth inhibition,[5]; at 3.7 µM,-47%
same,growth inhibition,[5]; [17],19%
same,growth inhibition,[5]; at 11.0 µM,12%
same,growth inhibition,[5]; at 33.0 µM,52%
same,growth inhibition,[5]; [18],72% (active)
same,growth inhibition,[5]; at 50.0 µM,65.8%
same,growth inhibition,[5]; at 100.0 µM,87% (active)
same,growth inhibition,[6]; at 1.2 µM,8%
same,growth inhibition,[6]; at 3.7 µM,-4%
same,growth inhibition,[6]; [17],20%
same,growth inhibition,[6]; at 11.0 µM,-11%
same,growth inhibition,[6]; at 33.0 µM,34%
same,growth inhibition,[6]; [18],88% (active)
same,growth inhibition,[6]; at 50.0 µM,55.5%
same,growth inhibition,[6]; at 100.0 µM,91% (active)
same,growth inhibition,[7]; at 1.2 µM,-24%
same,growth inhibition,[7]; at 3.7 µM,2%
same,growth inhibition,[7]; at 11.0 µM,1%
same,growth inhibition,[7]; at 33.0 µM,50%
same,growth inhibition,[7]; at 100.0 µM,92% (active)
same,growth inhibition,[8]; [17],-2%
same,growth inhibition,[8]; [18],76% (active)
same,growth inhibition,[8]; at 50.0 µM,74.7% (active)
same,growth inhibition,[9]; at 1.2 µM,17%
same,growth inhibition,[9]; at 3.7 µM,8%
same,growth inhibition,[9]; at 11.0 µM,18%
same,growth inhibition,[9]; at 33.0 µM,38%
same,growth inhibition,[9]; at 100.0 µM,92% (active)
same,growth inhibition,[10]; [17],0%
same,growth inhibition,[10]; [18],-49%
same,growth inhibition,[10]; at 50.0 µM,36.5%
same,growth inhibition,[11]; at 1.2 µM,-30%
same,growth inhibition,[11]; at 3.7 µM,-38%
same,growth inhibition,[11]; [17],2%
same,growth inhibition,[11]; at 11.0 µM,-29%
same,growth inhibition,[11]; at 33.0 µM,15%
same,growth inhibition,[11]; [18],78% (active)
same,growth inhibition,[11]; at 50.0 µM,74.4% (active)
same,growth inhibition,[11]; at 100.0 µM,91% (active)
same,growth inhibition,[12]; at 1.2 µM,-11%
same,growth inhibition,[12]; at 3.7 µM,-5%
same,growth inhibition,[12]; at 11.0 µM,23%
same,growth inhibition,[12]; at 33.0 µM,40%
same,growth inhibition,[12]; at 100.0 µM,93% (active)
same,growth inhibition,[13]; at 1.2 µM,-11%
same,growth inhibition,[13]; at 3.7 µM,-25%
same,growth inhibition,[13]; at 11.0 µM,-2%
same,growth inhibition,[13]; at 33.0 µM,54%
same,growth inhibition,[13]; at 100.0 µM,95% (active)
same,growth inhibition,[14]; at 1.2 µM,10%
same,growth inhibition,[14]; at 3.7 µM,-6%
same,growth inhibition,[14]; at 11.0 µM,24%
same,growth inhibition,[14]; at 33.0 µM,61%
same,growth inhibition,[14]; at 100.0 µM,93% (active)
same,growth inhibition,[15]; [17],26%
same,growth inhibition,[15]; [18],84% (active)
same,growth inhibition,[15]; at 50.0 µM,68.2%
same,growth inhibition,[16]; at 1.2 µM,-21%
same,growth inhibition,[16]; at 3.7 µM,-20%
same,growth inhibition,[16]; at 11.0 µM,32%
same,growth inhibition,[16]; at 33.0 µM,44%
same,growth inhibition,[16]; at 100.0 µM,83% (active)
CCCCCCCCCCCCCCCCCCNC(=S)/N=C/c1c(O)c2ccccc2[nH]c1=O,growth inhibition,[1]; at 1.2 µM,7%
same,growth inhibition,[1]; at 3.7 µM,4%
same,growth inhibition,[1]; at 11.0 µM,16%
same,growth inhibition,[1]; at 33.0 µM,11%
same,growth inhibition,[1]; at 100.0 µM,12%
same,growth inhibition,[2]; at 1.2 µM,-32%
same,growth inhibition,[2]; at 3.7 µM,-6%
same,growth inhibition,[2]; at 11.0 µM,-3%
same,growth inhibition,[2]; at 33.0 µM,-3%
same,growth inhibition,[2]; at 100.0 µM,-3%
same,growth inhibition,[3]; at 1.2 µM,1%
same,growth inhibition,[3]; at 3.7 µM,3%
same,growth inhibition,[3]; at 11.0 µM,12%
same,growth inhibition,[3]; at 33.0 µM,29%
same,growth inhibition,[3]; at 100.0 µM,40%
same,growth inhibition,[4]; at 1.2 µM,1%
same,growth inhibition,[4]; at 3.7 µM,4%
same,growth inhibition,[4]; at 11.0 µM,2%
same,growth inhibition,[4]; at 33.0 µM,1%
same,growth inhibition,[4]; at 100.0 µM,0%
same,growth inhibition,[5]; at 1.2 µM,-1%
same,growth inhibition,[5]; at 3.7 µM,0%
same,growth inhibition,[5]; [17],-12%
same,growth inhibition,[5]; at 11.0 µM,1%
same,growth inhibition,[5]; at 33.0 µM,1%
same,growth inhibition,[5]; [18],61%
same,growth inhibition,[5]; at 50.0 µM,63%
same,growth inhibition,[5]; at 100.0 µM,-1%
same,growth inhibition,[6]; at 1.2 µM,0%
same,growth inhibition,[6]; at 3.7 µM,2%
same,growth inhibition,[6]; [17],-5%
same,growth inhibition,[6]; at 11.0 µM,-3%
same,growth inhibition,[6]; at 33.0 µM,2%
same,growth inhibition,[6]; [18],27%
same,growth inhibition,[6]; at 50.0 µM,6.6%
same,growth inhibition,[6]; at 100.0 µM,-1%
same,growth inhibition,[7]; at 1.2 µM,1%
same,growth inhibition,[7]; at 3.7 µM,1%
same,growth inhibition,[7]; at 11.0 µM,0%
same,growth inhibition,[7]; at 33.0 µM,4%
same,growth inhibition,[7]; at 100.0 µM,4%
same,growth inhibition,[8]; [17],4%
same,growth inhibition,[8]; [18],26%
same,growth inhibition,[8]; at 50.0 µM,86.5% (active)
same,growth inhibition,[9]; at 1.2 µM,-4%
same,growth inhibition,[9]; at 3.7 µM,-3%
same,growth inhibition,[9]; at 11.0 µM,2%
same,growth inhibition,[9]; at 33.0 µM,-7%
same,growth inhibition,[9]; at 100.0 µM,3%
same,growth inhibition,[10]; [17],-7%
same,growth inhibition,[10]; [18],16%
same,growth inhibition,[10]; at 50.0 µM,-24%
same,growth inhibition,[11]; at 1.2 µM,-4%
same,growth inhibition,[11]; at 3.7 µM,-4%
same,growth inhibition,[11]; [17],-25%
same,growth inhibition,[11]; at 11.0 µM,-2%
same,growth inhibition,[11]; at 33.0 µM,-5%
same,growth inhibition,[11]; [18],69%
same,growth inhibition,[11]; at 50.0 µM,72.3% (active)
same,growth inhibition,[11]; at 100.0 µM,26%
same,growth inhibition,[12]; at 1.2 µM,-3%
same,growth inhibition,[12]; at 3.7 µM,-1%
same,growth inhibition,[12]; at 11.0 µM,-2%
same,growth inhibition,[12]; at 33.0 µM,4%
same,growth inhibition,[12]; at 100.0 µM,20%
same,growth inhibition,[13]; at 1.2 µM,0%
same,growth inhibition,[13]; at 3.7 µM,-2%
same,growth inhibition,[13]; at 11.0 µM,-3%
same,growth inhibition,[13]; at 33.0 µM,-4%
same,growth inhibition,[13]; at 100.0 µM,-4%
same,growth inhibition,[14]; at 1.2 µM,0%
same,growth inhibition,[14]; at 3.7 µM,3%
same,growth inhibition,[14]; at 11.0 µM,6%
same,growth inhibition,[14]; at 33.0 µM,11%
same,growth inhibition,[14]; at 100.0 µM,23%
same,growth inhibition,[15]; [17],9%
same,growth inhibition,[15]; [18],28%
same,growth inhibition,[15]; at 50.0 µM,58.4%
same,growth inhibition,[16]; at 1.2 µM,2%
same,growth inhibition,[16]; at 3.7 µM,4%
same,growth inhibition,[16]; at 11.0 µM,6%
same,growth inhibition,[16]; at 33.0 µM,22%
same,growth inhibition,[16]; at 100.0 µM,25%
